# From the supplement of paper PMC10338343
# ± gives the standard deviation.
# Tested on: MILI (PIWIL2) piRISC loaded with L1MC piRNA (26 nt)
# Assay: pre-steady-state target cleavage rate (min^-1); guide: L1MC piRNA 5'p-UAACUAAAUACUAUGCAAGCUGUAGG; MIWI and MILI are mouse PIWI proteins and EfPiwi is from a freshwater sponge; tags in brackets are library labels; higher = faster piRNA-guided slicing of the target
# Details: auxiliary factor: 500 nM mouse GTSF1
# Experimental: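 Cleave-'n-Seq: a library of target RNAs (target site embedded in constant flanks, ACAGCATTCCGCGTTAGTGATATCCG... 5' flank; DNA-blocked outside the site) at 0.1 nM was incubated with 1 nM active mouse MILI or MIWI piRISC (synthetic 5'-monophosphorylated piRNA guide) with or without 500 nM mouse GTSF1 at 33 °C for 1 min to 16 h. Uncleaved targets were sequenced and normalised to non-target controls, and the pooled three trials were fitted to a burst-and-steady-state model to give the pre-steady-state cleavage rate (min^-1; k3 is constrained to at most 1e-4). Sequence is the target site only; target names encode pairing extent (gX:gY) and contiguous / 1-mismatch / 2-mismatch / bulge geometry. Fits with R² ≤ 0 are excluded.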
row,Sequence,pre-steady-state target cleavage rate
1,UCCUGGAUCAGCUUGCAUAGUAUUAUGUUA,0.122 ± 0.021
2,UCCUGGAACAGCUGGCAUAGUAUUUAGUUA,0.17 ± 0.012
3,UCCUGGAACUGCUUGCAUUGUAUUUAGUUA,0.177 ± 0.015
4,UCCUGGAUGUGCUAGCAUAGUAUUUAGAUA,0.0954 ± 0.023
5,UCCUGGAUGUCGAAGCAUAGUAUCUUAGUUA,0.0223 ± 0.0048
6,UCCUGCUACAGCUUGCAUAGUAAAUACAAA,0.0117 ± 0.006
7,UCCUGGAUCAGCUUGCAUAGUAAUUAGUAA,0.0974 ± 0.021
8,UCCUGGAACAGCUUGCAUAGUUUUUAGAUA,0.0168 ± 0.0068
9,UCCUGGUUCAGCUUGCAUAGUAUUAAGUUA,0.186 ± 0.029
10,UCCUGGUACACCAUGCAUAGUAUUUAGUUA,0.176 ± 0.033
11,UCCUGGAUGAGCAAGCAUAGUAUUUAGAAA,0.0674 ± 0.015
12,UCCUGGAUCAGCUUGCAUAGUAAUUAGAUA,0.0994 ± 0.025
13,UCCUGGAAGAGCUUGCAAAGUAUUUAGUUA,0.075 ± 0.012
14,UCCUCCUACAGCUUGCAUAGUAUAUAGAAA,0.105 ± 0.028
15,UCCUCCUACAGCUAGCUUAGUAUUUAGUUA,0.206 ± 0.017
16,UCCUGCUACAGCUUGCAUAGUAUUUAUGUUA,0.182 ± 0.023
17,UCCUGCUACAGCUUGCAAAGUAAUUAGUUA,0.124 ± 0.018
18,UCCUGGAACUGCUUGCAUAGUAUUUAGUAA,0.171 ± 0.015
19,UCCUGGAUGUCGUUGCAUAGUUUUUAGUAA,0.00481 ± 0.004
20,UCCUGGAUGUCCUUGGUUAGUAUUUAGUUA,0.0867 ± 0.022
21,UCCUGGAUCAGCUUGCAUAGUAUUUAGGUUA,0.271 ± 0.027
22,UCCUGGAUGUCGAACGAUAGUAUUUAGUAA [g3:g14:cont:t1A],< 0.0001
23,UCCUGGAUGUCCUAGCAUAGUAAUUAGUUA,0.0282 ± 0.01

# Same assay, conditions: auxiliary factor: none (no GTSF1)
row,Sequence,pre-steady-state target cleavage rate
1,UCCUGGAUCAGCUUGCAUAGUAUUAUGUUA,0.00357 ± 0.0028
2,UCCUGGAACAGCUGGCAUAGUAUUUAGUUA,0.00801 ± 0.003
3,UCCUGGAACUGCUUGCAUUGUAUUUAGUUA,0.00842 ± 0.0019
4,UCCUGGAUGUCGAAGCAUAGUAUCUUAGUUA,0.00455 ± 0.0025
5,UCCUGGAUCAGCUUGCAUAGUAAUUAGUAA,0.00485 ± 0.0021
6,UCCUGGUUCAGCUUGCAUAGUAUUAAGUUA,0.00855 ± 0.0027
7,UCCUGGUACACCAUGCAUAGUAUUUAGUUA,0.0052 ± 0.0033
8,UCCUGGAUGUCGAACGAUAGUUUUAAGUUA,< 0.0001
9,UCCUGGAAGAGCUUGCAAAGUAUUUAGUUA,0.00782 ± 0.0029
10,UCCUCCUACAGCUAGCUUAGUAUUUAGUUA,0.00491 ± 0.0019
11,UCCUGCUACAGCUUGCAUAGUAUUUAUGUUA,0.00699 ± 0.0022
12,UCCUGCUACAGCUUGCAAAGUAAUUAGUUA,0.00266 ± 0.0025
13,UCCUGGAACUGCUUGCAUAGUAUUUAGUAA,0.00419 ± 0.0025
14,UCCUGGAUGUCCUUGGUUAGUAUUUAGUUA,0.00681 ± 0.0022
15,UCCUGGAUGUCGAACGUAUGUAUUUCAGUUA,< 0.0001
16,UCCUGGAUCAGCUUGCAUAGUAUUUAGGUUA,0.00531 ± 0.0025
17,UCCUGGAUGUCCUAGCAUAGUAAUUAGUUA,0.00305 ± 0.0025
